The text below walks through data of PubChem BioAssay AID743332 (Broad Institute, 2014).

Structures are written as SMILES. Measured potencies and affinities stand elsewhere. The source made the active and inactive calls.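 How the source made its calls: active means at least 35% decrease in signal relative to neutral control well mean; inactive means the rest, opposite-direction activity included.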

Caspase-6 (Homo sapiens), sequence (P55212 24-179 limits assumed): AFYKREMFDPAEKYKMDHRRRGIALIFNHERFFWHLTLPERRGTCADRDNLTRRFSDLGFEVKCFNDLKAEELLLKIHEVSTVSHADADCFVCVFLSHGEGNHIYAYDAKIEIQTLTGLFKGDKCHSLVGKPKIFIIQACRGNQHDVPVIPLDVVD
Caspase-6 (Homo sapiens), sequence (P55212 194-293 limits assumed): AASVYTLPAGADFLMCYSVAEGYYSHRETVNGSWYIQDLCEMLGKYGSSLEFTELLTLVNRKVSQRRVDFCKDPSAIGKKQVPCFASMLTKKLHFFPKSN

The assay concerns the target Caspase-6 (Homo sapiens) (UniProt P55212). In words: human caspase-6 inhibitors, dose response, biochemical, VEID-R110 fluorescence, dry powder retest (AID 743332). To be noted: purified caspase-6, Z-VEID-R110 cleavage fluorescence; series mostly up to 35 µM.
In the case of `COc1ccc(C(=O)N2CCN(S(=O)(=O)c3ccccc3)CC2)cc1`, the outcome was inactive. To `O=C(c1cccnc1)N1CCN(S(=O)(=O)c2cccnc2)CC1` belongs “inactive”; to `Cc1ccc(S(=O)(=O)N2CCN(C(=O)c3ccccc3)CC2)cc1`, “inactive”; to `O=C(c1ccccn1)N1CCN(S(=O)(=O)c2ccccc2)CC1`, “inactive”. On to `CC(=O)Nc1ccc(C(=O)N2CCN(S(=O)(=O)c3ccc(C)cc3)CC2)cc1`, for which the molecule was classed as inactive. `Cc1ccc(C(=O)N2CCN(S(=O)(=O)c3ccccc3)CC2)cc1`: the outcome was inactive.

Turning to `O=C(C1COc2ccccc2O1)N1CCN(S(=O)(=O)c2ccccc2)CC1` (stereo not drawn), the outcome was inactive. To `O=C(c1ccccc1)N1CCCC(NS(=O)(=O)c2ccccc2)C1` (stereo not drawn) belongs “inactive”; to `Cc1cccc(C(=O)N2CCCN(S(=O)(=O)c3ccc4c(c3)OCCO4)CC2)c1`, “inactive”.

In the case of `Cc1ccc(S(=O)(=O)N2CCCN(C(=O)c3ccoc3)CC2)cc1`, the molecule was classed as inactive.

Regarding `O=S(=O)(c1ccccc1)N1CCN(Cc2ccccc2)CC1`, the molecule was called inactive.

As for `Cc1ccc(C(=O)N2CCN(S(=O)(=O)c3ccc(C)cc3)CC2)cc1`, the call was inactive.

With `Cc1ccc(S(=O)(=O)N2CCN(C(=O)c3ccco3)CC2)cc1`, the result was inactive.
